Laboratory results: PubChem BioAssay AID2289 (National Center for Advancing Translational Sciences (NCATS), 2010)
Among all 340,000 compounds or so, about 3,300 (0.97%) were called active. Inconclusive results (about 9%) are left out. Calls follow the shape of the dose curve; as a rule, active = well fitted inhibition curve with a large enough effect; inconclusive = small, poorly fitted or top-dose-only effect, or effect the other way; inactive = flat fitted curve, though single readings scatter. The list shows a part of the results.

test: qHTS Assay for Modulators of miRNAs and/or Inhibitors of miR-21; conditions: HeLa miR-21-FLuc reporter, luciferase luminescence, 48 h; actives lower the signal; also: nearly all actives have a fitted effect of over 55% in size
Outline: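 Luminescence from a firefly luciferase reporter carrying a miR-21 binding site downstream, stably expressed under a CMV promoter in HeLa cells that make miR-21 endogenously, reports miRNA modulation after 48 h compound exposure up to approximately 40uM final.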
Potency is read from the fitted curve at half-maximal effect.

Potency, active:
O=C(Nc1ccc(NC(=O)c2cccs2)cc1)c1cccs1 5.21 µM
O=C(O)c1cc(N/N=C/C(Cl)=C/c2ccccc2)ccc1Cl 0.233 µM
C/C(=N\Nc1ccc(Cl)c(C(=O)O)c1)c1cccc([N+](=O)[O-])c1 13.1 µM
CN(C)/C=C(/C(=O)c1ccc(Cl)cc1)S(=O)(=O)c1ccccc1 18.5 µM
CCOC(=O)CSc1nc2cc(OCC)ccc2cc1C#N 4.65 µM
CCOC(=O)/C(C#N)=C/c1ccc(-c2ccccc2)o1 18.5 µM
CN(C)c1ccc(N=Nc2cccc(F)c2)cc1 2.07 µM
O=C(Nc1ccc(-c2nc3ccccc3s2)c(OC(=O)c2ccccc2)c1)c1ccccc1 0.329 µM
Cc1nnc(SCc2nc3ccccc3s2)n1-c1ccccc1 16.5 µM
Cc1ccc(-c2cc(C(=O)O)n(Cc3ccccc3)n2)cc1 14.7 µM
CN1/C(=C\C(=O)c2cccc([N+](=O)[O-])c2)Sc2ccccc21 0.329 µM
O=[N+]([O-])c1ccccc1N/N=C1\CC2CC=CC12 (stereo not drawn) 16.5 µM
COc1cc(/C=C/c2ccc(O)cc2)cc(OC)c1 2.93 µM
COc1ccc(/C=N/Nc2ccccn2)cc1O 7.36 µM
CC(C)n1cnc2cc(NCc3ccco3)ccc21 11.7 µM
COc1ccc(-c2cc3ccc(OCC(C)=O)cc3oc2=O)cc1 0.656 µM
COc1ccccc1-c1ccc(NC2CCCC2)nn1 13.1 µM
Cc1ccc2nc(Cl)c(/C=C/C(=O)c3ccco3)cc2c1 14.7 µM
Cc1[nH]c2ccccc2c1/C=C/c1nc2ccccc2c(=O)[nH]1 1.31 µM
O=C(O)c1ccc(N/N=C/C(Br)=C/c2ccccc2)cc1 1.17 µM
O=c1[nH]c2ccccc2c2cn(-c3ccccc3)nc12 4.65 µM
O=C(COc1ccccc1)N1CCc2ccccc21 4.65 µM
Cc1ccc2c(c1)COc1c3ccc(C(=O)N4CCOCC4)cc3nn1-2 5.21 µM
CCn1c(/C=C/c2c[nH]c3ccccc23)nc2ccccc2c1=O 0.414 µM
O=C(c1ccc2c3n(nc2c1)-c1ccc(Cl)cc1CO3)N1CCOCC1 5.21 µM
O=C(Nc1ccccc1F)c1ccc2ncsc2c1 9.27 µM
O=C(NC12CC3CC(CC(C3)C1)C2)c1ccc(-c2ccc(Br)cc2)o1 7.36 µM
CCN(CC)C(=O)c1cc(-c2ccc(Cl)cc2)on1 4.65 µM
Cc1cc(C)n(-c2cc(C(C)(C)C)nc3c(-c4ccccc4)cnn23)n1 2.61 µM
Cc1ccc(/C=C2\SC(N3CCCC3)=NC2=O)cc1 16.5 µM
CC1CCc2sc3nc(N4CCN(CCO)CC4)n4ncnc4c3c2C1 (stereo not drawn) 13.1 µM
CC(=O)c1ccc(N/C=C\C(=O)c2ccc(C)cc2)cc1 1.31 µM
C/C(=N/NC(=O)c1ccoc1C)C12CC3CC(CC(C3)C1)C2 8.26 µM
O=C(c1ccc(-c2ccc([N+](=O)[O-])cc2)o1)N1CCCCC1 1.85 µM
COc1cccc2cc(-c3nc(-c4ccccc4F)no3)c(=O)oc12 0.185 µM
COC(=O)c1ccc(COc2ccc(C)cc2[N+](=O)[O-])o1 13.1 µM
COc1cccc(OCc2cc(C(=O)NCc3ccccn3)no2)c1 13.1 µM
COc1ccc(OC)c(/C=N/N(C)c2ccccc2)c1 6.56 µM
Cc1ccc(/C=N/Nc2cccc(C(=O)O)c2)s1 0.104 µM
CCOc1ccc(OCCn2nnc3ccccc3c2=O)cc1 5.21 µM
N#Cc1ccc(/C=C(\C(=O)C(=O)O)c2ccc3ccccc3n2)cc1 1.04 µM
CNc1nc(-c2ccc3c(c2)CCN3C(=O)c2ccccc2C)cs1 4.65 µM
C=CCNC(=S)NNC(=O)COc1ccc2cc(Br)ccc2c1 7.36 µM
NS(=O)(=O)c1ccc2nc(NC(=O)Nc3ccccc3F)sc2c1 0.329 µM
C=CCNc1ncnc2c1cnn2-c1ccc(Cl)cc1 0.329 µM
COc1ccccc1Nc1nc(N)nc(CSC(=S)N2CCCCC2)n1 14.7 µM
C/C(=N\Nc1ccc(Cl)c(C(=O)O)c1)c1ccc2c(c1)OCO2 11.7 µM
Cc1ccccc1-c1nnc(SCC(=O)N(C)C2CCCCC2)o1 14.7 µM
CC(C)(C)c1ccc(NC(=O)c2ccc(=O)[nH]n2)cc1 0.826 µM
CCC(=O)Nc1cc(C(=O)OCC(=O)c2ccccc2Cl)ccc1C 10.4 µM
O=C(COc1ccc(Cl)cc1Cl)NCc1ccco1 16.5 µM
CCc1ccc(N2C(=O)Cc3c2nc(N)c(C#N)c3N)cc1 16.5 µM
CC1CCCN(c2nc3ccsc3c(=O)s2)C1 (stereo not drawn) 8.26 µM
CCn1c(C)nc2cc(C(=O)NNC(=S)Nc3ccccc3Cl)ccc21 7.36 µM
Cc1ccc(O)c(-c2cc(-c3cccc(Br)c3)n[nH]2)c1 6.56 µM
Cc1nnc(SCc2cccc3ccccc23)s1 14.7 µM
CN(C)/C=C/C(=O)c1cnc(-c2cccc(Cl)c2)s1 18.5 µM
O=C(Nc1ccc2c(c1)CCC2)c1ccc(Br)s1 0.261 µM
Cn1cccc1C(=O)N/N=C/c1c(Cl)cccc1Cl 2.07 µM
Cc1ccc(Nc2nc(N)nc(CSC(=S)N3CCOCC3)n2)c(C)c1 10.4 µM
COc1ccc2cc(-c3ccn[nH]3)ccc2c1 0.927 µM
Cc1cc(C(=O)CSc2ccccc2)cc(C)c1O 9.27 µM
Cn1cccc1C(=O)OCc1cc(Cl)cc2c1OCOC2 13.1 µM
COc1ccc(NC(=O)c2ccc(-c3ccccc3Cl)o2)cc1 7.36 µM
COc1cccc2cc(-c3nnc(Nc4c(F)cccc4F)s3)c(=O)oc12 1.04 µM
COc1ccccc1/C=N/Nc1nncc2ccccc12 4.65 µM
COc1nc(-c2ccccc2)nnc1-c1ccccc1 1.17 µM
Cc1nnc(SCc2ccccc2)c2cc3sccc3n12 14.7 µM
